From PubChem BioAssay AID1159580 (chemical genetic matrix, 2015)
The whole screen tested about 5,500 compounds, of which about 2,000 (36%) were called active. Another 18% or so got no clear call; they are omitted. Cut-off read from the data, not from the text of the source: active = normalized growth mostly below about 0.91 (no sharp cut-off); inconclusive = no clear call, values can overlap the other calls; inactive = mostly above about 0.92. This is one part of the list.

Assay: chemical genetic growth profiling, strain panel (AID 1159580);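 note: tested at 20 µM; growth read once vehicle control cultures reached saturation at 30 °C; 1 = growth at the plate median or of vehicle wells; lower values mean less growth of the strain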
Conditions: S. cerevisiae deletion strains, growth OD

Measured: normalized growth

CC1(C)S[C@@H]2[C@H](NC(=O)[C@H](C(=O)O)c3cccs3)C(=O)N2[C@H]1C(=O)O
inactive: locus YAL021C, strain ccr4, active compounds read low 0.996 | locus YAL026C, strain drs2, active compounds read low 1.02 | locus YAL030W, strain snc1, active compounds read low 1.01 | locus YBL061C, strain skt5, active compounds read low 1.01 | locus YBR009C, strain hhf1, active compounds read low 1.03 | locus YBR023C, strain chs3, active compounds read low 1.01 | locus YBR171W, strain sec66, active compounds read low 1.03 | locus YBR231C, strain swc5, active compounds read low 1.02 | locus YBR279W, strain paf1, active compounds read low 1.01 | locus YCL011C, strain gbp2, active compounds read low 1.01 | locus YCL016C, strain dcc1, active compounds read low 0.998 | locus YCL061C, strain MRC1, active compounds read low 1.01 | locus YCL069W, strain vba3, active compounds read low 0.999 | locus YCR088W, strain abp1, active compounds read low 0.996 | locus YDL005C, strain med2, active compounds read low 1.01 | locus YDL040C, strain nat1, active compounds read low 0.999 | locus YDR001C, strain nth1, active compounds read low 1 | locus YDR069C, strain doa4, active compounds read low 1.04 | locus YDR137W, strain rgp1, active compounds read low 1.02 | locus YDR159W, strain sac3, active compounds read low 1.01 | locus YDR195W, strain ref2 1.02 | locus YDR297W, strain sur2, active compounds read low 1.01 | locus YDR334W, strain swr1, active compounds read low 1 | locus YDR335W, strain msn5, active compounds read low 1.01 | locus YDR392W, strain spt3, active compounds read low 1.01 | locus YEL003W, strain gim4, active compounds read low 1.01 | locus YEL037C, strain rad23, active compounds read low 0.973 | locus YEL061C, strain CIN8 (second series), active compounds read low 0.991 | locus YER015W, strain faa2, active compounds read low 1.01 | locus YER016W, strain bim1, active compounds read low 1 | locus YER111C, strain swi4, active compounds read low 1.01 | locus YER155C, strain BEM2 (second series), active compounds read low 1.04 | locus YFR010W, strain ubp6, active compounds read low 1 | locus YGL167C, strain pmr1, active compounds read low 1.01 | locus YGL173C, strain kem1, active compounds read low 1.01 | locus YGL227W, strain vid30, active compounds read low 1 | locus YGL240W, strain doc1, active compounds read low 1.04 | locus YGL253W, strain hxk2, active compounds read low 0.998 | locus YHR013C, strain ard1, active compounds read low 1.03 | locus YHR027C, strain rpn1, active compounds read low 1 | locus YHR030C, strain SLT2, active compounds read low 1.01 | locus YHR079C, strain IRE1, active compounds read low 1.02 | locus YHR142W, strain chs7, active compounds read low 0.957 | locus YJL092W, strain hpr5, active compounds read low 1 | locus YJL095W, strain BCK1 (second series), active compounds read low 1 | locus YJL095W, strain BCK1, active compounds read low 0.974 | locus YJL115W, strain asf1, active compounds read low 1 | locus YJL129C, strain trk1, active compounds read low 1.01 | locus YJL154C, strain vps35, active compounds read low 0.999 | locus YJL164C, strain tpk1, active compounds read low 0.999 | locus YJL166W, strain qcr8, active compounds read low 1.01 | locus YJL187C, strain SWE1, active compounds read low 1.02 | locus YJR066W, strain TOR1, active compounds read low 0.952 | locus YKL160W, strain elf1, active compounds read low 1.01 | locus YKR026C, strain gcn3, active compounds read low 0.991 | locus YKR091W, strain srl3, active compounds read low 1.01 | locus YLL001W, strain dnm1, active compounds read low 0.999 | locus YLL026W, active compounds read low 1.01 | locus YLL041C, strain sdh2, active compounds read low 1.01 | locus YLR027C, strain aat2, active compounds read low 1.01 | locus YLR113W, strain HOG1, active compounds read low 0.971 | locus YLR221C, strain rsa3, active compounds read low 0.989 | locus YLR258W, strain gsy2, active compounds read low 1.02 | locus YLR262C, strain YPT6 (second series), active compounds read low 0.996 | locus YLR320W, strain mms22, active compounds read low 1.01 | locus YLR342W, strain FKS1, active compounds read low 1.01 | locus YLR357W, strain rsc2, active compounds read low 1.07 | locus YLR370C, strain arc18, active compounds read low 1.01 | locus YLR384C, strain iki3, active compounds read low 0.994 | locus YML120C, strain ndi1, active compounds read low 1.01 | locus YMR058W, strain fet3, active compounds read low 1.02 | locus YMR125W, strain sto1, active compounds read low 1.03 | locus YMR129W, active compounds read low 1 | locus YMR205C, strain PFK2, active compounds read low 1.03 | locus YMR231W, strain pep5, active compounds read low 1.01 | locus YNL071W, strain lat1, active compounds read low 1.01 | locus YNL183C, strain NPR1, active compounds read low 0.96 | locus YNL209W, strain ssb2, active compounds read low 1.01 | locus YNL248C, strain rpa49, active compounds read low 0.991 | locus YNL322C, strain KRE1 (second series), active compounds read low 1.01 | locus YNR049C, strain mso1, active compounds read low 0.994 | locus YOR001W, strain rrp6, active compounds read low 1 | locus YOR070C, strain gyp1, active compounds read low 0.999 | locus YOR080W, strain dia2, active compounds read low 1.02 | locus YOR083W, strain WHI5, active compounds read low 1 | locus YOR106W, strain vam3, active compounds read low 1 | locus YOR231W, strain MKK1, active compounds read low 1.02 | locus YOR265W, strain rbl2, active compounds read low 0.998 | locus YOR270C, strain vph1, active compounds read low 1 | locus YOR290C, strain snf2, active compounds read low 1.01 | locus YPL051W, strain arl3, active compounds read low 1 | locus YPL078C, strain atp4, active compounds read low 0.989 | locus YPL106C, strain sse1, active compounds read low 1.03 | locus YPL240C, strain hsp82, active compounds read low 0.986 | locus YPL256C, strain CLN2, active compounds read low 1.03
